# From PubChem BioAssay
# “And” between values parts separate entries of the source, which are not always exact repeats. Equal entries are not always repeated. For part of these data: Results with a measured potency or affinity are listed apart. The source made the active and inactive calls.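 Rule for the calls, unless noted: active = compounds whose cell count with miR-34 switched on is under 0.7 times the count with it off; inactive = the rest.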 Peptide text beside a SMILES is read from it.
# How the values were obtained:
# [1] = P. berghei load reduction in hepatocytes – cell-based, HepG2, luciferase luminescence, HepG2 viability, primary screen (AID 624349; in the data active = parasite load remaining mostly below about 12%, no sharp cut-off; inactive = mostly above about 10%;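 note: 100% = mean of DMSO negative control wells on the same plate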); conditions: P. berghei liver stage in HepG2, luciferase luminescence, concentration not given here; parasite load remaining: stronger effect = lower value; viability: measured here: HepG2 viability without parasites
# [2] = biological target: 6-phosphogluconate dehydrogenase, decarboxylating (Homo sapiens) (UniProt P52209); assay: inhibition of human phosphogluconate dehydrogenase – biochemical, recombinant enzyme, NADPH absorbance, primary screen (AID 1159550;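 active = at least 20% inhibition of 6-phosphogluconate dehydrogenase activity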); conditions: recombinant 6PGD, NADPH absorbance 341 nm; at 10 µM; stronger effect = higher value
# [3] = EMT-state selective cytotoxicity in co-culture – imaging, PC-3E GFP, TEM4-18 mCherry, primary screen (AID 1345086;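 active = compounds killing one labelled cell type while sparing the other, by normalised counts and ratio limits, not self-fluorescent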;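 for all read-outs here: cells exposed to compound for 72 h before imaging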;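 for red/green cell ratio (normalised): normalised mesenchymal count divided by normalised epithelial count so high means epithelial killing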); conditions: PC-3E GFP / TEM4-18 mCherry co-culture, imaging cell counts, at 1 µM; for red/green cell ratio (normalised): actives lie on both sides, counts scaled to control wells, 1 = unselective
# [4] = viability loss with induced miR-34 in A549 – imaging, A549 dox-inducible miR-34, nuclei and caspase counts, primary screen (AID 1347080); conditions: A549 miR-34 inducible, Hoechst nuclei count, 48 h
# [5] = biological target: Mitogen-activated protein kinase 7 (Homo sapiens) (UniProt Q13164); assay: Gal4-ERK5 driven luciferase induction – cell-based, HTS, primary screen (AID 1508626;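 active = luciferase signal above three times the same-plate solvent-only control wells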;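 note: luciferase driven by Gal4-ERK5 fusion binding five Gal4 sites before minimal TATA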); conditions: HeLa Gal4-ERK5 transactivation, 18 h, at 5 µM, stronger effect = higher value
# [6] = blockers of polyQ-driven CASP3 activation – cell-based (AID 1583); conditions: polyglutamine-induced caspase-3 activation, cell assay; stronger effect = higher value;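 tested at 10 µM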
# [7] = yeast 75Q aggregation reduction – 75Q-TubU reporter (AID 1593); conditions: Yeast 75Q polyglutamine aggregation reporter
# [8] = restoration of touch response, mutant HTT neurons – whole organism, C. elegans mechanosensory neurons, N-terminal huntingtin (AID 1599); conditions: C. elegans polyQ-huntingtin mechanosensory neurons, stronger effect = higher value
# [9] = blockers of cytochrome c efflux from mitochondria – biochemical, purified mitochondria (AID 1603); conditions: stronger effect = lower value;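 note: mouse liver mitochondria challenged with calcium chloride; signal normalized to the plate average as 100%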
# [10] = polyglutamine aggregate formation blockers (AID 1604); conditions: polyglutamine-induced protein aggregation inhibition assay; stronger effect = higher value; tested at 2.5 µM
# [11] = glutamate transport activators, MN-1 cells, MN-1 cell line (AID 1612); conditions: MN-1 motor neuron cells, stronger effect = higher value;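 note: tested at 1 µM final; 0% = mean of DMSO vehicle wells on each plate; positive means more glutamate uptake than control and negative means less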
# [12] = GFP-Q80 aggregate reduction, neuronal-like cells, cell-based, NGF-treated PC12, GFPQ80 (AID 1614); conditions: PC12 NGF-treated GFP-polyQ80 inclusion reduction;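 note: lower means fewer inclusions and 0 means no inclusions at all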
# [13] = 75Q-TubH aggregate inhibition, S. cerevisiae, yeast (AID 1616); conditions: S. cerevisiae 75Q-TubH polyglutamine aggregation suppression; stronger effect = higher value
# [14] = MELAS cybrid and Rieske KO viability enhancers – cell-based, MELAS cybrids, Rieske KO mouse fibroblasts, CellTiter-Glo, primary screen (AID 1508586;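 active = mean z-score across replicates of 1.96 or higher in either the MELAS or the Rieske mutant cell line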;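 note: z relative to plate mean and SD of compound and empty wells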); conditions: low glucose
# [15] = compounds altering circadian rhythm period length – cell-based, LOPAC library, luminescence reporter (AID 2774; call rule not given here;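 note: values are relative to mean of DMSO wells on each plate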); conditions: circadian reporter cells, at 7 µM, actives lie on both sides
# [16] = test system: Hepatitis C virus NS3 helicase; assay: blockers of NS3h binding to ssDNA – biochemical, fluorescence polarization, LOPAC1280 library, primary screen (AID 687035; in the data active = inhibition above about 37%); conditions: Purified HCV NS3 helicase, Cy5-dT15 ssDNA binding fluorescence polarization; stronger effect = higher value; concentration not given here
# [17] = compounds altering Cy5-DNA-NS3h complex signal – biochemical, LOPAC1280, artefact control for HCV NS3 helicase inhibitor project (AID 687037; call rule not given here); conditions: Cy5-DNA-NS3h complex fluorescence interference counterscreen
# [18] = blockers of cellular phospholipid synthesis – cell-based, LOPAC library, screen 4, primary screen (AID 1347384; call rule not given here); conditions: animal cells, phospholipid biosynthesis inhibition screen; at 10 µM
# [19] = galactose survival enhancers in mitochondrial complex I cybrids – cell-based, galactose medium, ATP luminescence, primary screen (AID 1645843;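 active = z-score of at least 1.8 in each of two replicates, scored against plate mean and spread of sample wells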;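 note: positive z means more ATP and so rescue of galactose-driven cybrid death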); conditions: complex I mutant cybrid cells, 72 h, stronger effect = higher value
# [20] = measured here: epithelial PC-3E GFP cell survival
# [21] = measured here: mesenchymal TEM4-18 mCherry cell survival
# [22] = stronger effect = lower value, cell number ratio, induced over uninduced
# [23] = measured here: relative caspase fold change +Dox/-Dox
# [24] = measured here: total cells with miR-34 induction, stronger effect = lower value
# [25] = measured here: total cells without miR-34 induction
# [26] = MELAS cybrid survival, CellTiter-Glo 48 h, stronger effect = higher value
# [27] = Rieske KO mouse fibroblast survival, CellTiter-Glo 72 h
# Chain of 6-phosphogluconate dehydrogenase, decarboxylating (Homo sapiens) (P52209 whole entry, looked up): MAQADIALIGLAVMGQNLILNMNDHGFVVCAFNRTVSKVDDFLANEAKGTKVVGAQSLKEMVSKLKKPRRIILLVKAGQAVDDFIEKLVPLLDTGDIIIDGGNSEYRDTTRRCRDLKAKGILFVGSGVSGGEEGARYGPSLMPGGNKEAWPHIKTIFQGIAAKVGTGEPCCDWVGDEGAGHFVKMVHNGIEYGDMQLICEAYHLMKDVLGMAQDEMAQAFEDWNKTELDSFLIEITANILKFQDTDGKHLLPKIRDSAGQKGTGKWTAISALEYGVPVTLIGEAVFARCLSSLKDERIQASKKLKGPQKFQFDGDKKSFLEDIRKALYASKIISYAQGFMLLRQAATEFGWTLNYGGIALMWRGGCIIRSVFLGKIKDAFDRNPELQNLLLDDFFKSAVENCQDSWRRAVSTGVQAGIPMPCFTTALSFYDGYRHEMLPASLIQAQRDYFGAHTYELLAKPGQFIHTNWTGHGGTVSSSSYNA
# Chain of Mitogen-activated protein kinase 7 (Homo sapiens) (Q13164 whole entry, looked up, the tested form may be a part): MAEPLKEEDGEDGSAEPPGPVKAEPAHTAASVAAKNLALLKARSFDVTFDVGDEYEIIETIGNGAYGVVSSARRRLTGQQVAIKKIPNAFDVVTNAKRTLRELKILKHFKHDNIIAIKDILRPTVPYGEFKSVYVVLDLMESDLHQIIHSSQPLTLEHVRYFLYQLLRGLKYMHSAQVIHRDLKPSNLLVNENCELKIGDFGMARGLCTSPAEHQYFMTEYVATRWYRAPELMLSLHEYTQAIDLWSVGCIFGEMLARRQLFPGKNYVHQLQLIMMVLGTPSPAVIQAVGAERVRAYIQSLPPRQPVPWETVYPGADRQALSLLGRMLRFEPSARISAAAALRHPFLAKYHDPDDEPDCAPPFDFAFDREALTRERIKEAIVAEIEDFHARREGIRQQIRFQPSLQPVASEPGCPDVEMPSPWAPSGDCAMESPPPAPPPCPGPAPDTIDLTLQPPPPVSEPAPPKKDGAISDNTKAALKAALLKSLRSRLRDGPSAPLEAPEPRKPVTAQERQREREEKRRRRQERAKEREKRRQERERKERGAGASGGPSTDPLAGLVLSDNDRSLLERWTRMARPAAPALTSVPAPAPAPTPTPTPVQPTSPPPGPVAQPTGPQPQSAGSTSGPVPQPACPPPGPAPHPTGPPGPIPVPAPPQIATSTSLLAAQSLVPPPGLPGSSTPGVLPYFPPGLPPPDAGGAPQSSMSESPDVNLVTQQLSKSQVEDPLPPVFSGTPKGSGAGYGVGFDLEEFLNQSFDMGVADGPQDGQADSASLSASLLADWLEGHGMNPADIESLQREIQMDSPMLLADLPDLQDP
compound,measurement,setting,value
COc1ccc2cc1Oc1ccc(cc1)C[C@H]1c3cc(c(OC)cc3CCN1C)Oc1c(OC)c(OC)cc3c1[C@H](C2)N(C)CC3,parasite load remaining,[1],84.6% (inactive)
same,viability,[1],98.6%
same,inhibition,[2],19.5% (inactive)
same,red/green cell ratio (normalised),[3],0.86 (inactive)
same,normalised cell number,[3]; [20],1.08
same,normalised cell number,[3]; [21],0.93
same,fold change,[4]; [22],0.882 (inactive) and 1.13 (inactive)
same,fold change,[4]; [23],1.24 and 1.19
same,cell count,[4]; [24],7200 and 3450
same,cell count,[4]; [25],8160 and 3060
same,luciferase signal,[5],68 AU (inactive)
CC1=C(/C=C/C(C)=C/C=C/C(C)=C/C=C/C=C(C)/C=C/C=C(C)/C=C/C2=C(C)CCCC2(C)C)C(C)(C)CCC1,inhibition,[6],-13.5%
same,score,[7],1.3
same,rescue above control,[8],-6.44
same,cytochrome c release ratio,[9],0.86
same,inhibition of aggregation,[10],42.6%
same,glutamate uptake change,[11],-16.2%
same,inclusion score,[12],2.5
same,aggregation suppression score,[13],0.881
same,parasite load remaining,[1],58% (inactive)
same,viability,[1],103%
same,inhibition,[2],2.51% (inactive)
same,red/green cell ratio (normalised),[3],0.84 (inactive)
same,normalised cell number,[3]; [20],1.16
same,normalised cell number,[3]; [21],0.98
same,fold change,[4]; [22],0.908 (inactive)
same,fold change,[4]; [23],1.03
same,cell count,[4]; [24],11100
same,cell count,[4]; [25],12200
same,luciferase signal,[5],36 AU (inactive)
COc1ccc(-c2coc3cc(O)cc(O)c3c2=O)cc1,inhibition,[6],-2.46%
same,score,[7],1.27
same,rescue above control,[8],4
same,cytochrome c release ratio,[9],2.73
same,inhibition of aggregation,[10],22.4%
same,glutamate uptake change,[11],10.2%
same,aggregation suppression score,[13],1.01
same,inhibition,[2],17.9% (inactive)
same,red/green cell ratio (normalised),[3],0.99 (inactive)
same,normalised cell number,[3]; [20],1.32
same,normalised cell number,[3]; [21],1.3
same,fold change,[4]; [22],0.896 (inactive)
same,fold change,[4]; [23],0.917
same,cell count,[4]; [24],7900
same,cell count,[4]; [25],8810
same,z-score,[14]; [26],-0.162 (inactive)
same,z-score,[14]; [27],-1.4
same,luciferase signal,[5],16 AU (inactive)
O=C(O)/C=C/c1ccc(O)c(O)c1,period change,[15],0.055 h (inactive)
same,inhibition,[16],0% (inactive)
same,fluorescence ratio (interference),[17],1 (inactive)
same,inhibition,[2],7.04% (inactive)
same,red/green cell ratio (normalised),[3],1.06 (inactive)
same,normalised cell number,[3]; [20],1
same,normalised cell number,[3]; [21],1.06
same,fold change,[4]; [22],0.967 (inactive) and 0.99 (inactive)
same,fold change,[4]; [23],2.48 and 1.11
same,cell count,[4]; [24],10100 and 5830
same,cell count,[4]; [25],10400 and 5890
same,outcome,[18],inactive
same,luciferase signal,[5],32 AU (inactive)
same,z-score,[19],-0.81 (inactive)
CCC(c1ccc(O)cc1)C(CC)c1ccc(O)cc1 (configuration not stated),inhibition,[6],87.7%
same,score,[7],-0.18
same,rescue above control,[8],0
same,cytochrome c release ratio,[9],0.95
same,inhibition of aggregation,[10],62%
same,glutamate uptake change,[11],-7.89%
same,aggregation suppression score,[13],-0.0418
same,parasite load remaining,[1],53.4% (inactive) and 65.7% (inactive)
same,viability,[1],91.5% and 76.1%
same,inhibition,[2],-4.21% (inactive)
same,red/green cell ratio (normalised),[3],0.99 (inactive)
same,normalised cell number,[3]; [20],1.08
same,normalised cell number,[3]; [21],1.07
same,fold change,[4]; [22],0.875 (inactive) and 0.921 (inactive)
same,fold change,[4]; [23],1.39 and 0.838
same,cell count,[4]; [24],8210 and 9640
same,cell count,[4]; [25],9390 and 10500
same,z-score,[14]; [26],-0.359 (inactive) and -2.3 (inactive)
same,z-score,[14]; [27],0.432 and -0.759
same,luciferase signal,[5],40 AU (inactive)
O=c1c(O)c(-c2ccc(O)cc2O)oc2cc(O)cc(O)c12,inhibition,[6],-17.6%
same,score,[7],1.66
same,rescue above control,[8],-6.82
same,cytochrome c release ratio,[9],0.57
same,inhibition of aggregation,[10],49%
same,glutamate uptake change,[11],-11.3%
same,inclusion score,[12],2
same,aggregation suppression score,[13],0.872
same,period change,[15],0.015 h (inactive)
same,parasite load remaining,[1],81.2% (inactive)
same,viability,[1],66.9%
same,inhibition,[16],-4% (inactive)
same,fluorescence ratio (interference),[17],1 (inactive)
same,inhibition,[2],-23.3% (inactive)
same,red/green cell ratio (normalised),[3],0.97 (inactive)
same,normalised cell number,[3]; [20],1.01
same,normalised cell number,[3]; [21],0.98
same,fold change,[4]; [22],1.04 (inactive) and 0.943 (inactive)
same,fold change,[4]; [23],0.926 and 0.734
same,cell count,[4]; [24],11400 and 9750
same,cell count,[4]; [25],11000 and 10300
same,outcome,[18],inactive
same,z-score,[14]; [26],-0.297 (inactive)
same,z-score,[14]; [27],0.729
same,luciferase signal,[5],32 AU (inactive)
same,z-score,[19],0.495 (inactive)
CCn1nc(C(=O)O)c(=O)c2cc3c(cc21)OCO3,inhibition,[6],20.5%
same,score,[7],0.7
same,rescue above control,[8],3.16
same,cytochrome c release ratio,[9],0.93
same,inhibition of aggregation,[10],18.2%
same,glutamate uptake change,[11],-5.25%
same,inclusion score,[12],2
same,aggregation suppression score,[13],0.697
same,period change,[15],0.04 h (inactive)
same,parasite load remaining,[1],87.3% (inactive) and 66.8% (inactive)
same,viability,[1],99.6% and 76.9% and 91.7%
same,inhibition,[16],-4% (inactive)
same,fluorescence ratio (interference),[17],1 (inactive)
same,inhibition,[2],6.67% (inactive)
same,red/green cell ratio (normalised),[3],1.25 (inactive)
same,normalised cell number,[3]; [20],1.11
same,normalised cell number,[3]; [21],1.38
same,fold change,[4]; [22],0.983 (inactive) and 0.931 (inactive) and 0.893 (inactive)
same,fold change,[4]; [23],1.81 and 0.999 and 1.16
same,cell count,[4]; [24],10100 and 8650 and 10900
same,cell count,[4]; [25],10300 and 9290 and 12200
same,outcome,[18],inactive
same,z-score,[14]; [26],-0.474 (inactive)
same,z-score,[14]; [27],-0.663
same,luciferase signal,[5],32 AU (inactive)
same,z-score,[19],0.215 (inactive)
CC(=O)N[C@@H](CC(=O)O)C(=O)N[C@@H](CCC(=O)O)C(=O)O (Ac-Asp-Glu-OH),inhibition,[6],12.9%
same,score,[7],1.12
same,rescue above control,[8],7.68
same,cytochrome c release ratio,[9],1.15
same,inhibition of aggregation,[10],1.96%
same,glutamate uptake change,[11],0%
same,inclusion score,[12],2
same,aggregation suppression score,[13],1.06
same,inhibition,[2],-7.58% (inactive)
same,red/green cell ratio (normalised),[3],0.86 (inactive)
same,normalised cell number,[3]; [20],1.17
same,normalised cell number,[3]; [21],1.01
same,fold change,[4]; [22],0.963 (inactive)
same,fold change,[4]; [23],0.542
same,cell count,[4]; [24],8810
same,cell count,[4]; [25],9150
same,z-score,[19],-0.67 (inactive)
O=c1cc(-c2ccccc2)oc2cc(O)cc(O)c12,inhibition,[6],16.7%
same,score,[7],-0.45
same,rescue above control,[8],1.21
same,cytochrome c release ratio,[9],0.64
same,inhibition of aggregation,[10],83.3%
same,glutamate uptake change,[11],-33.9%
same,aggregation suppression score,[13],0.573
same,parasite load remaining,[1],112% (inactive) and 75% (inactive)
same,viability,[1],98.1% and 69.3%
same,inhibition,[2],13.6% (inactive)
same,red/green cell ratio (normalised),[3],0.89 (inactive)
same,normalised cell number,[3]; [20],1.21
same,normalised cell number,[3]; [21],1.08
same,fold change,[4]; [22],0.807 (inactive) and 0.948 (inactive)
same,fold change,[4]; [23],1.38 and 0.939
same,cell count,[4]; [24],5370 and 8220
same,cell count,[4]; [25],6660 and 8680
same,z-score,[14]; [26],-0.289 (inactive)
same,z-score,[14]; [27],0.583
same,luciferase signal,[5],136 AU (inactive)
C1CCc2nnnn2CC1,period change,[15],-0.075 h (inactive)
same,parasite load remaining,[1],23.8% (inactive) and 86.6% (inactive) and 79.3% (inactive)
same,viability,[1],50.2% and 91.9% and 103%
same,inhibition,[16],-2% (inactive)
same,fluorescence ratio (interference),[17],1 (inactive)
same,inhibition,[2],10.8% (inactive)
same,red/green cell ratio (normalised),[3],1.25 (inactive)
same,normalised cell number,[3]; [20],1.11
same,normalised cell number,[3]; [21],1.38
same,outcome,[18],inactive
same,z-score,[14]; [26],-0.00315 (inactive)
same,z-score,[14]; [27],-0.232
same,luciferase signal,[5],96 AU (inactive)
same,z-score,[19],0.7 (inactive) and 0.6 (inactive)
COc1cc(/C=C/C(=O)O)ccc1O,parasite load remaining,[1],186% (inactive)
same,viability,[1],69.3%
same,inhibition,[2],3.09% (inactive)
same,red/green cell ratio (normalised),[3],1.05 (inactive)
same,normalised cell number,[3]; [20],1
same,normalised cell number,[3]; [21],1.05
same,luciferase signal,[5],48 AU (inactive)
